What follows are sequences tested against CHID1 (assay: pooled miR-30 sensor sort-seq; sequence = guide strand). Details: shRNA.

Sequence | sensor-assay potency score (higher = more potent)
TATCTCATCCTCACTGTCTAAG | -0.858
TTCAGTGTCTGGATGTACCTGG | 0.597
TAGTCCATACCATAGAAGTTGA | -1.13
TAGTCGTAGGTCATGAGGCTGA | -0.661
TCACTGTCTAAGACGTTCCGGA | -0.147
TGTAGAGTAGTCGTAGGTCATG | -1.27
ATGCGCTGTAGAGTAGTCGTAG | -0.323
AAACTGACTCTTCTCCAGCAGC | -0.926
TTCGCCACTTGGACTTCGGGTC | -0.182
TGAAAACTGACTCTTCTCCAGC | -0.645
TTTGCCGAGCAGTAGCTGCGAT | -0.629
TTTGAGGTCCGTCACCACCAAA | -1.77

Each sequence was assayed against CHMP2A in the same assay as above. Details: shRNA.

Sequence | sensor-assay potency score (higher = more potent)
AACTTGCGCACATAGCGCCGGG | -1.16
TTCAGCTGTCTGTTCATGGTGC | 0.372
TTCATGGCTTGTGCCATCGAGT | -1.33
AAACTTGCGCACATAGCGCCGG | -0.531
AAGTCTTTTGCCATGATGCGAA | -0.973
TCTAGTTTCTGTCGCTCGCGGT | -0.825
TTCATCTTCCTCATCACCCATG | -0.68
TTTCTGTCGCTCGCGGTCCAGC | -1.66
TTGTTGGACTTGAGTGTCTGGA | -0.834
TTGAGTGTCTGGATCTTGAGGG | 0.547
TGCAATGATTTTCTTCTCCTGG | -0.535
ATCATTCATCATCTCCTCCTTC | -0.0683

Reference: the OligoGym collection
